Laboratory results published in PubChem BioAssay (NCI).
About 83,000 compounds went through this panel and 20% of them were active in at least one assay; those are over-represented in the sample as a whole.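 The endpoint reported here, percent growth, reads 100 for growth as untreated, 0 for no net growth and -100 for all cells dead.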 A number with no mark means an inactive call. Activity calls are given as the source filed them. Rule for the calls: active = growth percent below 10; inactive = the rest.

system: OVCAR-3 ovarian; test: NCI-60 one-dose screen, 48 h (100 = growth as untreated, 0 = no growth, -100 = all killed); conditions: 10 µM unless noted

First: COc1cc(C2CC(c3ccccc3)=NN2C=O)ccc1Oc1nc2c(c(=O)n(C)c(=O)n2C)n1C (stereo unspecified)
Second: COc1cc(/C=C/c2cc(/C=C/c3ccc(O)c(OC)c3)n(C(=O)c3ccccc3Br)n2)ccc1O
The growth of the first is higher: 103% for the first, 12.6% for the second.

Going from COc1ccc2[nH]cc(C3(c4c[nH]c5ccc(OC)cc45)C(=O)Nc4ccc(F)cc43)c2c1 to COc1ccc(-c2cc(-c3cn(-c4cccc(Cl)c4)nc3-c3ccc(OC)cc3)[nH]c(=S)n2)cc1, the growth rises from 86.6% to 108%.

First: CC1=CC(=O)OC1C/C=C(\C)CCC1[C@@]2(C)CCC[C@@](C)(C(=O)O)C2CC[C@@]1(C)O (stereo partly specified)
Second: CC1=C(/C=C/C(C)=C/C=C(C(=O)O)\C(C)=C\C(=O)O)C(C)(C)CCC1
The growth of the first is lower: 56% for the first, 110% for the second.

First: CCN(CCC#N)c1ccccc1
Second: OC(COCc1ccccc1)COCc1ccccc1
The growth of the first is higher: 113% for the first, 94.7% for the second.

Going from CCCCOC(=O)c1cc(O)c(O)c(O)c1 to CCOC(=O)C(Cc1ccccc1)n1c(O)c(/C=N/c2ncc(Cc3ccc(Cl)cc3Cl)s2)sc1=S (stereo unspecified), the growth falls from 61.8% to 17.9%.

Compared with COc1cccc(-c2nc3sccn3c2-c2ccnc(NCCN3CCCNS3(=O)=O)n2)c1, CN1CCCN(CCNc2nccc(-c3c(-c4cccc(O)c4)nc4sccn34)n2)S1(=O)=O is lower in growth: 102% for the first, 60.6% for the second.

Going from Cc1ccc([C@H]2c3[nH]c4ccccc4c3C[C@H]3C(=O)N(CCCCCCC(=O)NO)CC(=O)N23)cc1 to CC(=O)c1ccc(N2C(=O)c3ccc(Oc4ccccc4)cc3C2=O)cc1, the growth rises from 47% to 107%.

Compared with CCn1c(Cc2ccccc2Nc2c(Cl)cccc2Cl)nnc1SCC(=O)Nc1ccccc1C(F)(F)F, O=C1N(Cc2ccccc2Cl)c2ccccc2C12NN=C(c1ccccc1)S2 (stereo unspecified) is lower in growth: 99.9% for the first, 68.7% for the second.

Going from Cc1nn(-c2cccc(Cl)c2)c(C)c1N=Nc1ccc(Br)cc1 to CN(C)c1nc(-c2cccs2)n2nc(-c3ccc(Cl)cc3)cc2n1, the growth falls from 112% to 14.8%.

Going from O=C(N/N=C\c1cc(Br)ccc1O)c1ccncc1 to Cc1csc(N/N=C/c2ccncc2)n1, the growth rises from 25.1% to 112%.

First: CC(C)OC1OC(OC(C)C)C(OC(C)C)OC1OC(C)C (stereo unspecified)
Second: COc1ccc(C(=O)OC2C(OC3C(O)COC(O[C@H]4C[C@H]5[C@@H]6CC=C7C[C@@H](O)CC[C@]7(C)[C@H]6CC[C@]5(C)[C@H]4[C@H](C)C(=O)CCC(C)C)C3OC(=O)C(C)C)OCC(O)C2O)cc1 (stereo partly specified)
The growth of the first is higher: 99.5% for the first, 60.5% for the second.

First: COc1ccc2c(c1)C1=NN(C(=O)CO)[C@H](c3ccc(OC(F)(F)F)cc3)[C@@H]1CC2
Second: COc1ccc(-c2cc(C(=O)Nc3ccc(C)cc3)nc3[nH]c(=O)sc23)cc1
The growth of the first is higher: 88.6% for the first, 80.1% for the second.

Going from Cn1c(-c2ccccc2)cc(=O)n1-c1ccccc1 to Nc1c(N)c2ccccc2c2ccccc12, the growth falls from 124% to 116%.

First: CC(C)(C)c1ccc(C(=O)Nc2sc3cc(O)ccc3c2C(N)=O)cc1
Second: Nc1c(Br)cc2c(c1Br)Cc1cc(Cl)ccc1-2
The growth of the first is lower: 90.8% for the first, 104% for the second.

Compared with CC1CCCN(CCCCOc2ccc(-c3ccc(C#N)cc3)cc2)C1 (stereo unspecified), Nc1nc(NC2CC2)cc(-c2cccc(Cl)c2Cl)n1 is lower in growth: 98.6% for the first, 36.8% for the second.

Compared with CC(=O)NC1C(O[C@H]2C[C@H]3[C@@H]4CC=C5C[C@@H](O)CC[C@]5(C)[C@H]4CC[C@]3(C)[C@H]2[C@H](C)C(=O)CCC(C)C)OCC(O)C1O (stereo partly specified), COc1ccc(/C=N/NC(N)=S)c(OC)n1 is higher in growth: 72% for the first, 111% for the second.

For CC(=O)Oc1ccccc1C(=O)Nc1ncc([N+](=O)[O-])s1, the growth was 5.56% (active).
With CNC(=O)c1c(NC(=O)c2cccc(C(F)(F)F)c2)sc2c1CCC(=O)C2 the growth was 3.37% (active).
With CCSCC1CC(O)(c2ccccc2)C(c2ccccc2)C(c2ccc(F)cc2)O1 (stereo unspecified) the growth was -62.9% (active).
COc1ccccc1-[n+]1cc(-c2ccc(-c3ccccc3)cc2)n2c1CCCCC2 was tested, and the growth was 9.07% (active).
COc1cc2c(c(OC)c1O)C(=O)C(OC)C(c1ccc(O)c(O)c1)O2 (stereo unspecified) was tested, and the growth was -24% (active).

O=C1NN(C(=O)c2ccccc2)C(c2ccc(Cl)c(Cl)c2)=C/C1=C\c1ccccc1[N+](=O)[O-] gave a growth of 15.9% [6.75 µM].

system: HS 578T breast; test: as above; conditions: 10 µM unless noted

Compared with COc1cc(C2CC(c3ccccc3)=NN2C=O)ccc1Oc1nc2c(c(=O)n(C)c(=O)n2C)n1C (stereo unspecified), Cc1ccc([C@H]2c3[nH]c4ccccc4c3C[C@H]3C(=O)N(CCCCCCC(=O)NO)CC(=O)N23)cc1 is lower in growth: 75.8% for the first, 52.5% for the second.

Going from COc1ccc2[nH]cc(C3(c4c[nH]c5ccc(OC)cc45)C(=O)Nc4ccc(F)cc43)c2c1 to COc1ccc(-c2cc(-c3cn(-c4cccc(Cl)c4)nc3-c3ccc(OC)cc3)[nH]c(=S)n2)cc1, the growth rises from 73.4% to 88.7%.

Compared with CC1=CC(=O)OC1C/C=C(\C)CCC1[C@@]2(C)CCC[C@@](C)(C(=O)O)C2CC[C@@]1(C)O (stereo partly specified), CC1=C(/C=C/C(C)=C/C=C(C(=O)O)\C(C)=C\C(=O)O)C(C)(C)CCC1 is higher in growth: 38.5% for the first, 105% for the second.

Compared with CCN(CCC#N)c1ccccc1, OC(COCc1ccccc1)COCc1ccccc1 is higher in growth: 91.8% for the first, 122% for the second.

Going from CCCCOC(=O)c1cc(O)c(O)c(O)c1 to COc1cc2c(c(OC)c1O)C(=O)C(OC)C(c1ccc(O)c(O)c1)O2 (stereo unspecified), the growth falls from 86.4% to 24.7%.

Going from COc1cccc(-c2nc3sccn3c2-c2ccnc(NCCN3CCCNS3(=O)=O)n2)c1 to CN1CCCN(CCNc2nccc(-c3c(-c4cccc(O)c4)nc4sccn34)n2)S1(=O)=O, the growth falls from 105% to 54.3%.

First: CC(=O)Oc1ccccc1C(=O)Nc1ncc([N+](=O)[O-])s1
Second: CNC(=O)c1c(NC(=O)c2cccc(C(F)(F)F)c2)sc2c1CCC(=O)C2
The growth of the first is lower: 15.6% for the first, 17.7% for the second.

Going from CCn1c(Cc2ccccc2Nc2c(Cl)cccc2Cl)nnc1SCC(=O)Nc1ccccc1C(F)(F)F to O=C1N(Cc2ccccc2Cl)c2ccccc2C12NN=C(c1ccccc1)S2 (stereo unspecified), the growth falls from 94.9% to 69.6%.

Compared with Cc1nn(-c2cccc(Cl)c2)c(C)c1N=Nc1ccc(Br)cc1, O=C(N/N=C\c1cc(Br)ccc1O)c1ccncc1 is lower in growth: 96.6% for the first, 76.5% for the second.

First: CC(C)OC1OC(OC(C)C)C(OC(C)C)OC1OC(C)C (stereo unspecified)
Second: COc1ccc(/C=N/NC(N)=S)c(OC)n1
The growth of the first is lower: 101% for the first, 103% for the second.

First: COc1ccc2c(c1)C1=NN(C(=O)CO)[C@H](c3ccc(OC(F)(F)F)cc3)[C@@H]1CC2
Second: COc1ccc(-c2cc(C(=O)Nc3ccc(C)cc3)nc3[nH]c(=O)sc23)cc1
The growth of the first is higher: 85.7% for the first, 74.1% for the second.

First: Cn1c(-c2ccccc2)cc(=O)n1-c1ccccc1
Second: COc1ccccc1-[n+]1cc(-c2ccc(-c3ccccc3)cc2)n2c1CCCCC2
The growth of the first is higher: 115% for the first, 22.1% for the second.

Compared with CC(C)(C)c1ccc(C(=O)Nc2sc3cc(O)ccc3c2C(N)=O)cc1, CC(=O)c1ccc(N2C(=O)c3ccc(Oc4ccccc4)cc3C2=O)cc1 is higher in growth: 96.1% for the first, 115% for the second.

Going from CC1CCCN(CCCCOc2ccc(-c3ccc(C#N)cc3)cc2)C1 (stereo unspecified) to Nc1c(N)c2ccccc2c2ccccc12, the growth rises from 87.4% to 104%.

First: Cc1csc(N/N=C/c2ccncc2)n1
Second: Nc1nc(NC2CC2)cc(-c2cccc(Cl)c2Cl)n1
The growth of the first is higher: 104% for the first, 64.7% for the second.

Nc1c(Br)cc2c(c1Br)Cc1cc(Cl)ccc1-2 showed a growth of 91.9%.

For COc1cc(/C=C/c2cc(/C=C/c3ccc(O)c(OC)c3)n(C(=O)c3ccccc3Br)n2)ccc1O, the growth was 3.59% (active).
CCOC(=O)C(Cc1ccccc1)n1c(O)c(/C=N/c2ncc(Cc3ccc(Cl)cc3Cl)s2)sc1=S (stereo unspecified) was tested, and the growth was -3.53% (active).
In the case of CC(=O)NC1C(O[C@H]2C[C@H]3[C@@H]4CC=C5C[C@@H](O)CC[C@]5(C)[C@H]4CC[C@]3(C)[C@H]2[C@H](C)C(=O)CCC(C)C)OCC(O)C1O (stereo partly specified), the growth is reported as 5.84% (active).
CN(C)c1nc(-c2cccs2)n2nc(-c3ccc(Cl)cc3)cc2n1 was tested, and the growth was -2.48% (active).
COc1ccc(C(=O)OC2C(OC3C(O)COC(O[C@H]4C[C@H]5[C@@H]6CC=C7C[C@@H](O)CC[C@]7(C)[C@H]6CC[C@]5(C)[C@H]4[C@H](C)C(=O)CCC(C)C)C3OC(=O)C(C)C)OCC(O)C2O)cc1 (stereo partly specified) was tested, and the growth was -2.09% (active).
In the case of CCSCC1CC(O)(c2ccccc2)C(c2ccccc2)C(c2ccc(F)cc2)O1 (stereo unspecified), the growth is reported as -35.3% (active).

O=C1NN(C(=O)c2ccccc2)C(c2ccc(Cl)c(Cl)c2)=C/C1=C\c1ccccc1[N+](=O)[O-] gave a growth of 30.8% [6.75 µM].
